A short description of assay [1]: antimalarial activity against Dd2 strain (AID 2302;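 active = growth inhibition above 50% at the single 2 µM test dose, taken to imply half-maximal potency below 2 µM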;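 note: 0% = DMSO untreated growth and 100% = chloroquine plus artemisinin killed control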). The note with it: P. falciparum Dd2 in RBCs, LDH growth readout, 72 h; at 2 µM; active compounds read high.
The nature of assay [2]: HepG2 cytotoxicity, primary screen, cytotoxicity control for P. falciparum antimalarial project, cell-based, ATP luminescence (AID 2303;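 active = inhibition above 50%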;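 note: 0% = DMSO wells and 100% = digitonin-killed cells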). The note with it: HepG2 viability, 24-48 h, at 10 µM, active compounds read high.
For assay [3], the target named is L-lactate dehydrogenase (Plasmodium falciparum (isolate CDC / Honduras)) (UniProt Q27743). Briefly: PfLDH activity inhibition – cell lysate, 3D7 strain, counter-screen for P. falciparum growth inhibition project (AID 2304).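 Note: 0% = vehicle and 100% = reference inhibitor.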 The note with it: P. falciparum 3D7 crude extract, LDH APAD/NBT absorbance; at 2 µM; active compounds read high. On the technique in general: A counterscreen serves to expose hits that act by an unwanted route or on another target.

The nature of assay [4]: inhibition of 3D7 malaria parasite growth – strain 3D7 (AID 2306).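 Note: 0% = DMSO wells and 100% = chloroquine plus artemisinin control wells.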 The note with it: P. falciparum 3D7 erythrocytic growth, LDH absorbance, 72 h; at 2 µM; active compounds read high.
The target in assay [5] is Calcium-dependent protein kinase 1 (Plasmodium falciparum (isolate 3D7)) (UniProt P62344). Briefly: PfCDPK1 kinase inhibitors, biochemical, TCAMS library (AID 1159585; cut-off not given, nearly all actives have IC50 up to about 0.98 µM;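 note: inhibitors leave more ATP so luminescence rises with inhibition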). The conditions noted are these: recombinant PfCDPK1, Kinase-Glo ATP depletion luminescence. On the technique in general: Kinase-Glo reads ATP consumption through a luciferase reaction.
Assay [6] deals with Plasmodium falciparum protein kinase 6 (PK6, PF3D7_1337100) (UniProt Q8IDW1). Briefly: PfPK6 kinase inhibitors, biochemical, TCAMS library (AID 1159586). The conditions noted are these: recombinant PfPK6, Kinase-Glo ATP depletion luminescence.
Assay [7] deals with Protein kinase 7 (PK7), Plasmodium falciparum 3D7 (PF3D7_0213400) (UniProt Q7YTF7). Briefly: inhibition of Plasmodium PK7 catalytic activity – biochemical, TCAMS antimalarial set, Kinase-Glo luminescence (AID 1159587). The note with it: recombinant PfPK7, Kinase-Glo ATP depletion luminescence.
The target in assay [8] is Calcium-dependent protein kinase 4 (Plasmodium falciparum (isolate 3D7)) (UniProt Q8IBS5). Briefly: PfCDPK4 kinase inhibitors, biochemical, TCAMS library (AID 1159588; cut-off not given, nearly all actives have IC50 up to about 0.91 µM). The conditions noted are these: recombinant PfCDPK4, Kinase-Glo ATP depletion luminescence.

Unmarked numbers belong to inactive results. For some of these results: Measured potencies and affinities stand elsewhere. Activity calls are given as the source filed them. Unless noted, the rule behind the calls is not given here.

Sequence of Calcium-dependent protein kinase 1 (Plasmodium falciparum (isolate 3D7)) (P62344 whole entry, looked up): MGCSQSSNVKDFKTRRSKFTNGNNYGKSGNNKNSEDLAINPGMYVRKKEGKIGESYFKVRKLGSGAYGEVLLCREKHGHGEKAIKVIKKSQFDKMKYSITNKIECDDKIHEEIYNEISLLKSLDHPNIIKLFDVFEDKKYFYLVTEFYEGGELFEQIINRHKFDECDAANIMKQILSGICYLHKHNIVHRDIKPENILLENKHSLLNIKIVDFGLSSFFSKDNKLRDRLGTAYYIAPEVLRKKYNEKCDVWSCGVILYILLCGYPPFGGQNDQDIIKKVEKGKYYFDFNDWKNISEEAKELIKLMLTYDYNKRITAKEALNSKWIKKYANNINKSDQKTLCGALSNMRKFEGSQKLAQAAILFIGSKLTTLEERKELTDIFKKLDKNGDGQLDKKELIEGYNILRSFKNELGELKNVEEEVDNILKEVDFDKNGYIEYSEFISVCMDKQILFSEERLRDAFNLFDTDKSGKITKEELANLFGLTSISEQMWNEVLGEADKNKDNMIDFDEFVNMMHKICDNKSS
Sequence of L-lactate dehydrogenase (Plasmodium falciparum (isolate CDC / Honduras)) (Q27743 whole entry, looked up): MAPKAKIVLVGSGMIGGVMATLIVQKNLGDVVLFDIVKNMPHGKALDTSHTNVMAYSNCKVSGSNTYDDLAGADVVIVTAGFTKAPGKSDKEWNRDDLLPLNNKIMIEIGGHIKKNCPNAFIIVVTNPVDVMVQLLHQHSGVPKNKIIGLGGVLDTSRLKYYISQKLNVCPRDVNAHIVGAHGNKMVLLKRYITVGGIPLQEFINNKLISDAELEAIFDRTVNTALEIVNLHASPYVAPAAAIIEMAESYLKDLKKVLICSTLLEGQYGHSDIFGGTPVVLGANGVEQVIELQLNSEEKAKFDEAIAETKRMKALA
Sequence of Plasmodium falciparum protein kinase 6 (PK6, PF3D7_1337100) (Q8IDW1 1-305): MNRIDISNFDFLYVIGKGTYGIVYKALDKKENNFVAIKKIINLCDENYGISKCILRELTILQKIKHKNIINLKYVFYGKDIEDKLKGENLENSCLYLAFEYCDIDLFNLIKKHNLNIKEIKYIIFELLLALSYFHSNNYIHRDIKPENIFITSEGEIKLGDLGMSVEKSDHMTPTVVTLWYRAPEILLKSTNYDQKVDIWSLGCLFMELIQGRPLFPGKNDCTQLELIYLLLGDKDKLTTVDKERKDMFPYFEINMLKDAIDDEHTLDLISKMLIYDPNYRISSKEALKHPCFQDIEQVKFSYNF
Sequence of Protein kinase 7 (PK7), Plasmodium falciparum 3D7 (PF3D7_0213400) (Q7YTF7 1-343): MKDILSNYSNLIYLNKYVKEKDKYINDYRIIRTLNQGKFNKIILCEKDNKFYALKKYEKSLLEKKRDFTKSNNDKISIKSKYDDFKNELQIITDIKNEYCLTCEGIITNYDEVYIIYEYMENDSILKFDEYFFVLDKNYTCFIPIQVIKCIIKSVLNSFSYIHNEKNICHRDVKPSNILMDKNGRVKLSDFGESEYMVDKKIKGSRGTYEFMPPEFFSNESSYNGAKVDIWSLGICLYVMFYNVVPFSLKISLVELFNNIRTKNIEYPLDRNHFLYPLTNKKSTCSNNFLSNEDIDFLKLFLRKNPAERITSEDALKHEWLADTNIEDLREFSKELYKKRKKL
Sequence of Calcium-dependent protein kinase 4 (Plasmodium falciparum (isolate 3D7)) (Q8IBS5 whole entry, looked up): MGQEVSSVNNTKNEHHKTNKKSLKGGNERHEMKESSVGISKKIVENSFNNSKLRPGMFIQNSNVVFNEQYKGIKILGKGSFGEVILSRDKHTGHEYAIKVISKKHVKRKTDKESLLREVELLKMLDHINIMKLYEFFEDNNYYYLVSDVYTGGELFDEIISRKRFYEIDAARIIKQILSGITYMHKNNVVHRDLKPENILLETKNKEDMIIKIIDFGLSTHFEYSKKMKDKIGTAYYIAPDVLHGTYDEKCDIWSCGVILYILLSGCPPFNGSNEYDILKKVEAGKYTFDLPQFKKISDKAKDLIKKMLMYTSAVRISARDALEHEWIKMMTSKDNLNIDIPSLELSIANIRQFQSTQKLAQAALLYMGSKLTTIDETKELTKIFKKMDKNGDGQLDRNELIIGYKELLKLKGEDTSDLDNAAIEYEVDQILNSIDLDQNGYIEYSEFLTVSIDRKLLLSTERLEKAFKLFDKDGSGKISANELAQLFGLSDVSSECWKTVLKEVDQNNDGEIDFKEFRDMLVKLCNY

A word on the inhibition: it is the drop in the measured response relative to a control, in per cent. Regarding `COC(=O)C1=C(C)NC2=C(C(=O)CC(c3ccc(OC)c(OC)c3)C2)C1c1cccc(O)c1` (stereo not given), the growth inhibition in assay [1] was 69% (active); in assay [4] it was 99% (active). The inhibition in assay [2] was 2%; in assay [3], 5%. The result in assay [5], in assay [6], in assay [7] and in assay [8] was inactive.

In the case of `O=C(Nc1ccc(-c2nc3ccccc3[nH]2)cc1)c1cncc(Br)c1`, the growth inhibition was 49% in assay [1] and 95% (active) in assay [4]. In addition, the results for the inhibition in assay [2] and in assay [3] were 35% and 1%, respectively. In addition, the outcome in assay [5], in assay [6], in assay [7] and in assay [8] was inactive.

Consider `COc1ccc(NC(=O)c2ccc(-c3cc(NC(=O)c4ccnc(N5CCCC5)c4)ccc3C)s2)cc1N1CCN(C)CC1`, for which the growth inhibition in assay [1] and in assay [4] was 100% (active) each time. Moreover, the inhibition was 15% in assay [2] and 6% in assay [3]. Further, the outcome in assay [5], in assay [6], in assay [7] and in assay [8] was inactive.

`COc1cc(Nc2nccc(N3CCC(NC(=O)c4cccc(C#N)c4)C3)n2)cc(OC)c1OC` (stereo not given): the growth inhibition in assay [1] is 76% (active); in assay [4] it was 91% (active). The inhibition in assay [2] is 13%; in assay [3] it was -8%. Moreover, the result in assay [5], in assay [6], in assay [7] and in assay [8] was inactive.

As to `CC(O)C1CCCCN1C(=O)c1cccc(-c2ccc(-c3nc4ccc(C(F)(F)F)cc4[nH]3)cc2)c1` (stereo not given), the growth inhibition was 100% (active) in assay [1] and 101% (active) in assay [4]. Also, the inhibition was 33% in assay [2] and 0% in assay [3]. Also, the result in assay [5], in assay [6], in assay [7] and in assay [8] was inactive.

Consider `OCCNc1nc(Nc2cccc(O)c2)nc2ccccc12`, for which the figures for the growth inhibition in assay [1] and in assay [4] were 55% (active) and 96% (active), respectively. Further, the inhibition in assay [2] and in assay [3] was 3% each time. Further, the outcome in assay [5], in assay [6], in assay [7] and in assay [8] was inactive.

Regarding `O=C(N1CCN(c2ccc(C(F)(F)F)cc2[N+](=O)[O-])CC1)C(Cl)(Cl)Cl`, the growth inhibition in assay [1] was 99% (active); in assay [4] it was 101% (active). The inhibition in assay [2] is 29%; in assay [3], 0%. In addition, the outcome in assay [5], in assay [6], in assay [7] and in assay [8] was inactive.

In the case of `CN1CCCc2ccc(NC(=O)Nc3ccc(Cl)c(Cl)c3)cc2C1`, the results for the growth inhibition in assay [1] and in assay [4] were 22% and 89% (active), respectively. The results for the inhibition in assay [2] and in assay [3] were -13% and -2%, respectively. Further, the outcome in assay [5], in assay [6], in assay [7] and in assay [8] was inactive.

In the case of `Cc1cc(OCC(=O)Nc2ccc(-c3nc4ccccc4[nH]3)cc2)cc(C)c1Cl`, the values for the growth inhibition in assay [1] and in assay [4] were 0% and 99% (active), respectively. Besides, the inhibition in assay [2] is 5%; in assay [3], -1%. The outcome in assay [5], in assay [6], in assay [7] and in assay [8] was inactive.

Turning to `Oc1ccc(Cl)cc1Nc1nc(C(F)(F)F)nc2ccccc12`, the growth inhibition in assay [1] was 63% (active); in assay [4], 86% (active). The results for the inhibition in assay [2] and in assay [3] were 16% and 5%, respectively. Moreover, the result in assay [5], in assay [6], in assay [7] and in assay [8] was inactive.

For the compound `O=C(Nc1ccc2c(c1)OCCO2)c1cc(-c2cccnc2)nc2ccc(Cl)cc12`, the growth inhibition in assay [1] is 27%; in assay [4], 95% (active). In addition, the inhibition in assay [2] was 2%; in assay [3], -1%. Also, the outcome in assay [5], in assay [6], in assay [7] and in assay [8] was inactive.

As for `CNc1ccc(CNCc2ccc(-c3ccc(-c4nc5c(C)cccc5[nH]4)cc3)cc2)cc1`, the growth inhibition was 92% (active) in assay [1] and 100% (active) in assay [4]. In addition, the values for the inhibition in assay [2] and in assay [3] were 35% and -8%, respectively. Also, the outcome in assay [5], in assay [6], in assay [7] and in assay [8] was inactive.

`CN1CCN(CCCN(Cc2cccc(-c3ccc(CNCCc4ccccc4)cc3)c2)C(=O)c2cccs2)CC1`: the values for the growth inhibition in assay [1] and in assay [4] were 97% (active) and 101% (active), respectively. Also, the inhibition in assay [2] was 86% (active); in assay [3], 2%. For the same compound, the result in assay [5], in assay [6], in assay [7] and in assay [8] was inactive.

As to `COc1cc(Cc2cnc(N)nc2N)cc(OCCCc2cc(OCc3ccccc3)no2)c1OC`, the growth inhibition in assay [1] was 4%; in assay [4], 86% (active). In addition, the inhibition was 30% in assay [2] and 2% in assay [3]. The outcome in assay [5], in assay [6], in assay [7] and in assay [8] was inactive.

Turning to `CCN1CCC(N(Cc2ccc(-c3ccc(C(F)(F)F)cc3)cc2)C(=O)Cn2c(CCc3cccc(F)c3F)cc(=O)c3ccccc32)CC1`, the growth inhibition in assay [1] and in assay [4] was 94% (active) each time. The inhibition in assay [2] is 100% (active); in assay [3] it was 3%. In addition, the outcome in assay [5], in assay [6], in assay [7] and in assay [8] was inactive.

For the compound `CNCCNCc1cccc(-c2cccc(-c3nc4c(C)cccc4[nH]3)c2)c1`, the figures for the growth inhibition in assay [1] and in assay [4] were 9% and 98% (active), respectively. Besides, the inhibition in assay [2] was 6%; in assay [3], 1%. Moreover, the result in assay [5], in assay [6], in assay [7] and in assay [8] was inactive.

As for `COc1ccc(CC(=O)NC(CCN2CCC3(CC2)CN(S(C)(=O)=O)c2ccccc23)c2ccc(Cl)c(Cl)c2)cc1OC` (stereo not given), the growth inhibition in assay [1] was 77% (active); in assay [4], 92% (active). The inhibition was 10% in assay [2] and 7% in assay [3]. The result in assay [5], in assay [6], in assay [7] and in assay [8] was inactive.

With `O=C(Cc1ccc(NC(=O)c2ccc(O)c(-c3ccc(Cl)c(Cl)c3)c2)cc1)NCCN1CCOCC1`, the growth inhibition is 24% in assay [1] and 94% (active) in assay [4]. In addition, the inhibition in assay [2] was 10%; in assay [3], 4%. Moreover, the result in assay [5], in assay [6], in assay [7] and in assay [8] was inactive.

On to `Cc1cc(NC(=O)c2cccs2)ccc1OC1CCN(Cc2ccccc2)C1` (stereo not given), for which the figures for the growth inhibition in assay [1] and in assay [4] were 87% (active) and 84% (active), respectively. The inhibition in assay [2] was 7%; in assay [3], -1%. Besides, the result in assay [5], in assay [6], in assay [7] and in assay [8] was inactive.

Turning to `Nc1ncc(-c2ccc3ncccc3c2)c(N)n1`, the results for the growth inhibition in assay [1] and in assay [4] were -1% and 97% (active), respectively. The inhibition in assay [2] was 55% (active); in assay [3] it was 2%. For the same compound, the outcome in assay [5], in assay [6], in assay [7] and in assay [8] was inactive.

For the origin of these results see PubChem BioAssay.
